Compound activity: PubChem, National Center for Advancing Translational Sciences (NCATS)
SARS PLpro yeast: SARS-CoV PLP inhibition in yeast | 330,000 tested, 0.19% active | S. cerevisiae expressing SARS-CoV PLpro, growth rescue | Potency, µM (top dose mostly 32.9 µM), for inactives: at the highest dose activity, positive = growth rescue, actives largely listed as activators; calls by dose curve; further: potency means the concentration at half of the fitted maximal effect; 0% is about no effect; nearly all actives have a fitted effect of over 55% in size
HCMV inh: human cytomegalovirus inhibition; HFF cells, HCMV-luciferase reporter, 72 h; active compounds read low; activity change, negative = inhibition, % at 57.5 µM; 410,000 tested, 4.5% active; AID 1259415; in the data active means activity change below about -60%; inconclusive means no clear call, values can overlap the other calls; inactive means above about -39%; further: on the % scale 0 is the no-effect control and ±100 the full control effect
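HFF cells seeded 16 h at 37C, treated with compounds, infected with luciferase-reporter HCMV at MOI 1 PFU/cell; luciferase read at 72 h post infection, normalized to buffer-only and Salinomycin controls.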
Pf growth 96h: P. falciparum growth inhibition at 96 hour, primary screen for plastid delayed-death inhibitors; P. falciparum luciferase reporter growth, 96 h; Potency, µM (highest dose often 28.7 µM), without a hit: at the top dose activity change, negative = inhibition, usual class: inhibitors; 320,000 tested, 6.9% active; AID 504834; further: potency means the concentration at half of the fitted maximal effect; on the % scale 0 is the no-effect control and ±100 the full control effect
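Infected RBCs, 2% Hct / 0.05% parasitemia final; luciferase-reporter P. falciparum; cpd 96 h, 37 C, 5% CO2; luciferase detection reagent; luminescence.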
Sm TGR inh: blocks Schistosoma mansoni thioredoxin glutathione reductase; Q962Y6; purified TGR, DTNB reduction, TNB absorbance 405 nm; Potency, µM (series often up to 114 µM), for the others: top-dose activity change, negative = inhibition, usual class: inhibitors; 360,000 tested, 3% active; AID 485364; further: potency means the concentration at half of the fitted maximal effect; on the % scale 0 is the no-effect control and ±100 the full control effect; nearly all actives have a fitted effect of over 60% in size
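Kinetic colorimetric format: TGR-catalysed, NADPH-driven DTNB reduction monitored via TNB absorbance. Enzyme dispensed at 20 nM; compound exposure 15 min at room temperature before reaction start.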
Pf growth 48h: inhibits P. falciparum growth in the first generation, 48 h | P. falciparum luciferase growth in erythrocytes, 48 h | Potency, µM (titrated, usually from 28.7 µM), for the others: top-dose activity change, negative = inhibition, most hits filed as inhibitors | 310,000 tested, 5.9% active; further: potency means the concentration at half of the fitted maximal effect; on the % scale 0 is the no-effect control and ±100 the full control effect
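Cell-based growth assay: transgenic P. falciparum expressing firefly luciferase, cultured in red cells within RPMI 1640 containing 0.5% w/v Albumax, 24 mM bicarbonate and gentamycin. A drop in luciferase activity indicates inhibition.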
HCV inhibitor: HCV inhibition. Huh7.5.1 HCVcc-Cre infection, luciferase reporter, 44 h. Potency, µM (series often up to 41.8 µM), inactives show at the highest dose activity change, negative = inhibition, hits mostly inhibitors. 340,000 tested, 3.4% active; further: potency means the concentration at half of the fitted maximal effect; on the % scale 0 is the no-effect control and ±100 the full control effect
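Reporter virus HCVcc-Cre (~0.5 moi) infects cells exposed to compound; seeding density 1,000 cells/well with 4 h settling beforehand. Luminescence, 15 sec read, taken 44 h post-infection following a 15 min RT substrate incubation.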
* hit, by the source's call; u = inconclusive; x = no result shown; [ ] = another dose, or the depositor's remark. Rows were chosen to be rich in hits. Some 15% of all compounds tested hit in one or more screens of this group. Unless noted, the call rests on the fitted dose curve; in most records, active means well fitted curve in the direction sought with a large enough effect; inconclusive means small, poorly fitted or top-dose-only effect, or another doubt; inactive means no such curve, though single readings can be large; an effect the other way counts as inactive or inconclusive.

SMILES | SARS PLpro yeast | HCMV inh | Pf growth 96h | Sm TGR inh | Pf growth 48h | HCV inhibitor
Cc1ccc(C)c(SCC(=O)NNC(=O)c2csc(N3CCOCC3)n2)c1 | 3% | -62* | 13% | 0% | 31% | -5%
COc1ccc(C(C)=O)cc1CSc1nnc(Nc2ccc(C)cc2)s1 | -4% | -61* | u | -7% | u | u
COc1ccc(C(=O)N/N=C/c2ccc(OC)c(CSc3ccccn3)c2)cc1 | 1% | -65* | 25% | -2% | 1% | u
O=C(c1ccncc1)N1CCN(S(=O)(=O)c2ccc(F)cc2)CC1 | -9% | 36 | -18% | u | 8% | 5%
CC1(C)N([O-])C(c2cccs2)=C[N+]1=O | 6% | -35 | 10µM* | 4% | 2% | 11%
COc1cc(C(O)c2nc(C(=O)NCCN(C)C)cs2)cc(OC)c1OC (configuration not stated) | x | 2 | x | x | x | x
Cc1cc(NC(=O)CCSc2nc(-c3ccco3)cc(C(F)(F)F)n2)no1 | -1% | 24 | x | -8% | -24% | u
NCCCn1cnc2ccccc21 | 2% | 0 | u | 35µM* | 10% | -3%
Nc1ncnc2c1ncn2[C@@H]1O[C@H](CNC(=O)[C@@H](N)Cc2ccccc2)[C@@H](O)[C@H]1O | -7% | -20 | x | x | x | 0%
COC(CNC(=O)c1ccc2c(c1)ncn2-c1cccc(F)c1)OC | -2% | -73* | u | 3% | 0% | 15%
C[C@@H]1CN([C@H](C)CO)C(=O)c2cc(NC(=O)Nc3ccccc3)ccc2O[C@@H](C)CCCCO[C@H]1CN(C)S(C)(=O)=O | x | 10 | x | x | x | x
CCOC(=O)c1c(NC(=S)N2CCN(C)CC2)sc(C)c1-c1ccccc1 | -5% | u | 47% | -29% | u | -7%
COc1cc(OC)cc(C(=O)NCC(=O)OC2CCCCC2=O)c1 (configuration not stated) | 0% | -11 | -29% | -25% | u | 8%
O=C(O)c1ccc[n+](Cc2ccc([N+](=O)[O-])cc2)c1 | x | 1 | x | x | x | -3%
CCOC(=O)c1cc(-c2ccccc2)n(CCC(=O)Nc2ccc(OC)c(Cl)c2)c1C | x | 0 | x | -14% | x | x
Cc1cccnc1C(NC(=O)C1CCN(Cc2ccc3ccccc3n2)CC1)c1ccc(Cl)cc1 (configuration not stated) | x | 43 | x | x | x | x
COc1ccc(N2C(=O)C(OC(C)=O)C2c2ccc(C)cc2)cc1 (configuration not stated) | -10% | -64* | 21% | -1% | 7% | 12%
CC(C)COc1ccc(C(=O)Nc2scc(-c3ccc(Cl)cc3Cl)c2C(N)=O)cc1 | -5% | u | u | 6% | 3.3µM* | 13µM*
Cc1cccc(N(CC(=O)NC(C)C)C(=O)CCC(=O)Nc2nccs2)c1 | -2% | 1 | u | 0% | 9.3µM* | -4%
COc1c(CC=C(C)C)cc(C2CC(=O)c3c(O)cc(O)cc3O2)cc1CC=C(C)C (configuration not stated) | -4% | -69* | 168% | 7% | u | u
CN1CCN(C2CCN(c3ccc(Nc4nnc(Cl)c(Nc5ccccc5S(C)(=O)=O)n4)c(OC(CF)CF)c3)CC2)CC1 | -4% | 0 | x | x | x | 11µM*
C=CCN(c1ccccc1)S(=O)(=O)c1cccc(C(=O)NCC(c2ccc(OC)cc2)N2CCCCC2)c1 (configuration not stated) | -4% | -14 | u | 0% | 10µM* | 6.3µM*
C=C(C)CNC(=S)N/N=C/c1ccc(N2CCOCC2)cc1 | u | -78* | u | -16% | u | u
Cc1cccc(-c2cc3c(N=O)c4ccccc4c-3n[nH]2)c1 | -1% | 83 | 45% | -6% | 38% | 11µM*
Cc1ccc(C)n1C1C(=O)N(Cc2ccc(C(C)C)cc2)c2ccc(F)cc21 (configuration not stated) | x | 27 | x | x | x | x
SMILES | SARS PLpro yeast | HCMV inh | Pf growth 96h | Sm TGR inh | Pf growth 48h | HCV inhibitor
Cc1ccc(N(CC(=O)N2CCN(Cc3ccccc3)CC2)S(C)(=O)=O)cc1C | 1% | -23 | u | -1% | -4% | -2%
Cc1sc2nc(C3CC3)nc(SCC(=O)N3c4ccccc4CC3C)c2c1C (configuration not stated) | -4% | x | 48% | 9% | u | 11µM*
COc1ccc(C(O)(CCC(C)C)C(CN2CCOCC2)c2ccccc2)cc1 (configuration not stated) | -4% | u | -4% | -7% | 1.7µM* | u
CC(C)n1cnc2c(NCc3ccccc3)nc(NCc3ccccc3)nc21 | -1% | -8 | 9.3µM* | 1% | 9.3µM* | -8%
Cc1ccc(/C=C2\SC(=S)N(CCCC(=O)NC3CCCC3)C2=O)cc1 | 5% | -61* | u | 5% | -19% | 20%
Cc1ccc(F)cc1NC(=O)c1sc2ncn(CC(=O)N3CCN(c4ccccn4)CC3)c(=O)c2c1C | -3% | 9 | 15µM* | 3% | 12% | 15%
Cc1cc(Br)c2[nH]cc(CCNC(=O)c3ccco3)c2c1 | -46% | -35 | u | -34% | u | 13µM*
O=C(NCc1ccc(F)cc1)c1ccccc1OCc1ccccc1 | -4% | -63* | u | -2% | u | -28%
COc1cc(C=C2C(=O)NC(=O)NC2=O)ccc1OS(=O)(=O)c1ccccc1[N+](=O)[O-] | -2% | -22 | u | 2.8µM* | 32% | -16%
Cn1c(=O)c([N+](=O)[O-])c(-n2cnc3ccccc32)c2ccccc21 | 0% | -1 | 0% | 16µM* | 0% | u
CCCSc1nc(NCc2ccco2)c2c3c(sc2n1)COC(C)(C)C3 | -27% | -36 | u | -19% | u | -16%
Cn1c(-[n+]2c(-c3ccccc3)cc(-c3ccccc3)cc2-c2ccccc2)nc2cc([N+](=O)[O-])ccc21 | -39% | 9 | 3.3µM* | 45µM* | 13µM* | -2%
CN1C(=O)C(C2(O)C(=O)N(Cc3ccccc3)c3ccccc32)c2ccccc21 (configuration not stated) | x | -11 | x | x | x | x
Cc1cc(S(=O)(=O)NC(C)c2nnc3ccccn23)ccc1Br (configuration not stated) | 6% | 17 | x | x | x | 4%
Cc1cccc(NC(=O)C2CCN(S(=O)(=O)c3ccc(F)cc3)CC2)c1C | x | 4 | x | 0% | x | x
CCC1CCc2sc(C(=O)NCC(c3ccc(OC)cc3)N3CCCC3)cc2C1 (configuration not stated) | 0% | -35 | u | 1% | 12µM* | 10µM*
O=C(CC1NCCc2ccccc21)Nc1ccccc1 (configuration not stated) | 2% | 19 | 30% | u | 45% | -1%
CC(C)Cn1c(C23CC4CC(CC(C4)C2)C3)n[nH]c1=S | 3% | 8 | 8% | 4% | u | -2%
CC(C)(C)CC(C)(C)c1ccc(O)c(CN2CCN(CCC#N)CC2)c1 | -8% | -17 | x | 1% | 1.7µM* | 1%
CCc1ccc(-c2cn3c(n2)sc2cc(C(=O)NCCC4=CCCCC4)ccc23)cc1 | x | x | x | -5% | x | x
CCCC(c1nnnn1CS(=O)(=O)c1ccc(C)cc1)N1CCN(C2CCCC2)CC1 (configuration not stated) | -1% | -3 | 7% | 2% | u | u
CCCc1nc2c3ccccc3ccn2c1Cc1cccc(F)c1 | x | 49 | x | x | x | x
